39 compounds from ChEMBL document CHEMBL3433997, “St. Jude Leishmania screening dataset” (2016) can be followed below.

Broadly, the inhibition is the relative decrease from the control value, in per cent.

“And” between values parts separate entries of the source, which are not always exact repeats. Equal entries are not always repeated.

In the assay the target is Glucose transporter (Leishmania mexicana) (UniProt O61059). Description: ST_JUDE_LEISH: Cytotoxicity at 2uM final concentration against transgenic Leishmania Mexicana promastigotes LmGT2 that are glucose transport deficient and complemented with the L. Mexicana glucose transporter 2. Activity is measured by DNA content using SYBR green in vitro. Type of assay: functional.
`C1=C(c2c[nH]c3ccccc23)CCN(Cc2ccccc2)C1`: the inhibition is -0.23%.

As for `O=C(/C=C/c1ccc(Cl)c(Cl)c1)Nc1cccc(CN2CCC(c3c[nH]c4ccccc34)CC2)c1`, the inhibition turned out to be 5.33%. In the case of `CC(=O)N(Cc1cccc(-c2cccc(CNCc3ccc4c(c3)OCO4)c2)c1)C1CCN(Cc2ccccc2)CC1` it was 7.83%; in that of `Cc1c(C)c2c(c(C)c1O)CC[C@](C)(C(=O)NC1CCC(CN3CCC(c4c[nH]c5ccccc45)CC3)CC1)O2` (some centres undefined), -1.4% and -1.2%; in that of `CCCCC1(NC(=O)[C@H](CC(C)C)Nc2ccc(C#N)c3ccccc23)CCCCC1`, 2.56%. For `COc1ccc(CN(C2CC2)C(C)C(=O)c2[nH]c(C)c(C(C)=O)c2C)cc1` (centres undefined), the inhibition was -1.15%. In the case of `C=C[C@H]1CN2CC[C@H]1C[C@H]2[C@H](OS(=O)(=O)O)c1ccnc2ccccc12` it was 9.07%; in that of `CCCCC/C=C/C(=O)NC1CCC(CN2CCC(c3c[nH]c4ccccc34)CC2)CC1` (centres undefined), 4.05%. In the case of `COC(=O)c1ccc(CC(C)NCC(O)c2cccc(Br)c2)cc1` (centres undefined) it was 2.26%; in that of `C#CCOc1ccc(CC(C)NCC(O)c2cccc(C(F)(F)F)c2)cc1` (centres undefined), 0.98%. With `COCCNCc1ccc(-c2ccc(CN(C(=O)NC3CCCCC3)C3CCN(Cc4ccccc4)CC3)cc2)cc1` the figure was -1.48%. In the case of `CN(C)c1cccc(CCNCCc2c[nH]c3ccc(Cl)cc23)c1`, the inhibition worked out at 1.58%. In the case of `Cc1ccc(C(=O)Nc2ccnc(N(C)C3CCN(Cc4cccc(O)c4)CC3)c2)cn1`, the inhibition came to 1.3%. In the case of `O=C(Nc1ccc(Cl)c(Cl)c1)N1CCC(CN2CCC(c3c[nH]c4ccccc34)CC2)CC1` it was 4.11%; in that of `CC(Cc1ccc(S(=O)(=O)N(C(C)C)C(C)C)cc1)NCC(O)c1cccc(C(F)(F)F)c1` (centres undefined), 1.68%; in that of `COc1cc(C=CC(=O)N2CCC(CN3CCC(c4c[nH]c5ccccc45)CC3)CC2)ccc1O`, 6.97%. With `CC[C@H]1CN2CC[C@H]1C[C@H]2[C@@H](O)c1cc(OCCCN(C)C)nc2ccc(OC)cc12` the figure was -0.74%; with `CC(=O)N(Cc1ccccc1-c1cccc(CNCCc2ccccc2)c1)C1CCN(Cc2ccccc2)CC1`, 7.27%; with `C=CC12CCN(CC1)C(C(O)c1ccnc3ccc(OC)cc13)C2` (centres undefined), -0.85%. Take `O=C(/C=C/c1ccc(Cl)c(Cl)c1)NCCC1CCC(N2CCC(c3c[nH]c4ccc(O)cc34)CC2)CC1` (centres undefined): the inhibition came out at 1.36%. With `O=C(/C=C/c1ccc(Cl)c(Cl)c1)N1CCC(CN2CCC(c3c(-c4ccc(F)cc4)[nH]c4ccccc34)CC2)CC1` the figure was -4.69%; with `CCCc1cc(O)c2c3c(c(=O)oc2c1)CN(C)CC3`, 1.39%; with `O=C(C=Cc1ccccc1Br)NC1CCC(CN2CCC(c3c[nH]c4ccccc34)CC2)CC1` (centres undefined), 0.32% and 2.12%. Regarding `O=C(/C=C/c1ccc(Cl)c(Cl)c1)NC1CCC(CN2CCC(c3c[nH]c4cc(C(F)(F)F)ccc34)CC2)CC1` (centres undefined), the inhibition is 12.7% and 2.07%. With `COCCSc1ccc(CC(C)NCC(O)c2cccc(Cl)c2)cc1` (centres undefined) the figure was 0.74%; with `O=C(C=Cc1ccccc1O)N1CCC(CN2CCC(c3c[nH]c4ccccc34)CC2)CC1`, 2.49%; with `Cc1[nH]c2cc(F)ccc2c1C1=CCN(CCCCC2(C)C(=O)Nc3c(F)cccc32)CC1` (centres undefined), 4.44%. Regarding `CCCCNC(c1ccc(Cl)cc1)C(O)c1ccc(Cl)cc1` (centres undefined), the inhibition was 9.91%. With `COc1ccc(C=CC(=O)NC2CCC(CN3CCC(c4c[nH]c5ccccc45)CC3)CC2)cc1` (centres undefined) the figure was -5.37% and -4.75%; with `CC[C@@]1(O)C(=O)OCc2c1cc1n(c2=O)Cc2c-1nc1cc3c(cc1c2CN1CCOCC1)OCO3`, 71.6%; with `O=C(CCc1ccc(Cl)cc1Cl)NC1CCC(CN2CCC(c3c[nH]c4ccccc34)CC2)CC1` (centres undefined), -2.05% and 8.96%. With `COC(=O)c1ccc(CC(C)NCC(O)c2cc(Cl)c(N)c(Cl)c2)cc1` (centres undefined) the figure was 2.16%; with `Cc1c(C(=O)NC2CCC(CN3CCC(c4c[nH]c5ccccc45)CC3)CC2)cnn1-c1c(Cl)cc(Cl)cc1Cl` (centres undefined), -1.52%. With `CCOc1ccc(CN(CCc2ccc3c(c2)OCO3)Cc2cc(OC)ccc2O)cc1` the figure was 6.07%; with `O=C(NC1CCC(CN2CCC(c3c[nH]c4ccccc34)CC2)CC1)C1(O)c2ccccc2-c2ccccc21` (centres undefined), 2.03%. For the compound `Cn1nc(-c2ccc(S(=O)(=O)N3CCC(CN4CCC(c5c[nH]c6ccccc56)CC4)CC3)s2)cc1C(F)(F)F`, the inhibition was -1.24%. With `CC[C@H]1CN2CC[C@@H]1C[C@H]2[C@H](O)c1cc(N2CCC(O)(c3ccc(Cl)cc3)CC2)nc2ccc(OC)cc12` the figure was 2.62%. For `COC(=O)c1ccc(CC(C)NCC(O)c2cccc(C(F)(F)F)c2)cc1C` (centres undefined), the inhibition was determined as 0.87%. In the case of `CCCc1c(C(=O)NC2CCC(CN3CCC(c4c[nH]c5ccccc45)CC3)CC2)cnn1-c1c(Cl)cc(Cl)cc1Cl` (centres undefined) it was 3.07%.
